# Records with an inconclusive call do not appear. Active and inactive are the calls of the source. Unless noted, calls follow the shape of the dose curve; as a rule, active = well fitted curve in either direction with a large enough effect (not every such curve was filed as active); inconclusive = small, poorly fitted or top-dose-only effect, or another doubt; inactive = flat fitted curve, though single readings scatter.
# Assays:
# [1] = biological target: Lysosomal acid glucosylceramidase (Homo sapiens) (UniProt P04062); assay: Glucocerebrosidase-p2 (AID 348; in the data active = potency below about 10 µM; also: potency is read from the fitted curve at half-maximal effect); settings: purified GBA, blue fluorogenic substrate, 40 min
# In short: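 Normal human glucocerebrosidase (0.2 nM) with blue fluorogenic substrate (80 uM final) in citrate/phosphate pH 5.9 with 10mM sodium taurocholate, 0.01% tween-20; 40 min RT, NaOH/glycine stop; fluorescence Ex 365/Em 440; AC50 from a titration from 0.6 nM upwards.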
# [2] = AP1 Signaling Pathway (AID 357); settings: ME-180 AP-1-bla reporter, EGF-induced, beta-lactamase ratio, 5 h; at 7.69 µM (top of the series) unless noted;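 also: ME-180 reporter cells stimulated with EGF at its EC50 level; % is scaled to controls: 0 for no effect and ±100 for the full control effect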
# In short: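 Cells are seeded overnight, exposed to compound titrations and an EC50 level of EGF for 5 hours at 37 °C, then loaded with CCF4 dye for 2.5 hours. Beta-lactamase activity under the AP-1 element is read as a blue/green ratio.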
# [3] = biological target: Cytochrome P450 1A2 (Homo sapiens) (UniProt P05177); assay: p450-cyp1a2 (AID 410; calls by dose curve; also: potency is read from the fitted curve at half-maximal effect;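 as to activity change, negative = inhibition: -100% = full effect of reference inhibitor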); settings: recombinant CYP1A2, luciferin-ME demethylation, luminescence; series mostly up to 57 µM
# In short: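 Read-out is luminescence from luciferin produced by CYP1A2 demethylation of Luciferin-ME (100uM, at Km). Detection reagent stopped the 60 min NADPH-dependent reaction; signals were normalized to 57 uM furafylline.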
# [4] = Stat Signaling Pathway (AID 446); settings: ME-180 SIE beta-lactamase reporter, IL-6 stimulated, 5 h; at 7.69 µM (top of the series) unless noted;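 also: ME-180 cervical cancer cells given 40 pM IL-6 alongside compound; SIE-controlled beta-lactamase reporter measured as 460/530 nm FRET emission ratio; % is scaled to controls: 0 for no effect and ±100 for the full control effect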
# In short: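 Emission at 460 and 530 nm (excitation 405 nm) reports SIE-controlled beta-lactamase in ME-180 cells. Cells received compound with 40 pM IL-6 for 5 hrs at 37 C; data scaled between 300 pM IL-6 and 125 nM JAK-inhibitor controls.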
# [5] = biological target: Glucocorticoid receptor (Homo sapiens) (UniProt P04150); assay: GR-EFC Redistribution (AID 451; calls by dose curve; also: potency is read from the fitted curve at half-maximal effect); settings: CHO-K1 GR-EFC translocation, beta-gal luminescence, 2 h
# In short: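 CHO-K1 cells expressing nuclear EA and GR-ED fragments of b-gal; compounds titrated up to 46 uM final, 2 h at 37 C. GR nuclear translocation read as complemented b-gal luminescence after 1 h RT detection.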
# [6] = biological target: Mitogen-activated protein kinase 10 (Mus musculus) (UniProt Q61831); assay: JNK3 AlphaScreen Assay (AID 530); settings: JNK3 lysate, c-Jun phosphorylation; series mostly up to 57.1 µM;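 also: kinase came from lysate of stimulated human HepG2 cells; signal reports phosphorylation of biotinylated GST-cJun 1-79 at Ser73 with 10 µM ATP; % is scaled to controls: 0 for no effect and ±100 for the full control effect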
# In short: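 HepG2 lysate (IL-1b/TNFa pre-activated) + biotin-GST-cJun 1-79 + anti-pSer73 cJun; cpd titration, 15 min RT; ATP 10 uM start; Tris pH 7.6, MgCl2, DTT, vanadate; beads in EDTA buffer; AlphaScreen.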
# [7] = biological target: 3',5'-cyclic-AMP phosphodiesterase 4B (Homo sapiens) (UniProt Q07343); assay: qHTS Assay for Inhibitors of PDE-IV (AID 607; active = well fitted activation curve with a large enough effect in the main read-out, with a control signal flat, not every such curve was filed as active; also: % of control where 0% means no effect); settings: HEK293 ACTOne CNG channel cells, membrane potential fluorescence; series mostly up to 22.9 µM
# In short: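 The readout is membrane depolarisation from a cAMP-sensing CNG channel, detected with a potential dye at ex 535/em 590. Cells were HEK293-derived (endogenous PDE-IV) at 1000 cells/well, titrated up to 22.9 uM final.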
# [8] = qHTS Assay for Lipid Storage Modulators (AID 1519; calls by dose curve); settings: Drosophila S3 cells, BODIPY lipid droplet/cell ratio, laser cytometry, cells loaded with oleic acid; for activity change, negative = inhibition: at 57.5 µM (top of the series)
# In short: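 Cells seeded at 5,000 per well were treated with compounds over a concentration series and loaded with oleic acid (400 uM, as added). Lipid droplet fluorescence (488 nm excitation, 500-530 nm channel) was read by laser-scanning cytometry and normalized to 20 uM Triacsin C.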
# [9] = Primary qHTS for small molecule stabilizers of the endoplasmic reticulum resident proteome: Secreted ER Calcium Modulated Protein (SERCaMP) assay (AID 1508630; active = well fitted curve in the direction sought with a large enough effect; an effect the other way counts as inactive or inconclusive; also: % is scaled to controls: 0 for no effect and ±100 for the full control effect); settings: SH-SY5Y GLuc-SERCaMP (Gaussia luciferase released on ER calcium loss) secretion, thapsigargin, luminescence; series mostly up to 38.4 µM
# In short: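 The SH-SY5Y reporter protocol was run at 3 concentrations up to 38.3 uM (primary) or 11 concentrations (follow-up): 16 h compound, 100 nM thapsigargin for 4 h, then extracellular luciferase luminescence.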
# [10] = biological target: Glucocorticoid receptor (Homo sapiens) (UniProt P04150); assay: GR-GFP Redistribution (AID 450;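 active = compounds whose dose series gives a full or clear partial fitted curve of increased nuclear translocation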; also: potency is read from the fitted curve at half-maximal effect); settings: U2OS GR-GFP nuclear translocation, laser cytometry, 2 h
# [11] = biological target: Cytochrome P450 3A4 (Homo sapiens) (UniProt P08684); assay: qHTS Assay for Inhibitors and Substrates of Cytochrome P450 3A4 (AID 884; active = well fitted curve in the direction sought with a large enough effect; an effect the other way counts as inactive or inconclusive; also: nearly all actives have a fitted effect of over 50% in size; also: potency is read from the fitted curve at half-maximal effect); settings: recombinant CYP3A4, Luciferin-PPXE luminescence; series mostly up to 57.1 µM
# In short: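 Luminescent readout of luciferin produced by CYP3A4 (20 nM) dealkylation of Luciferin-PPXE, 25 uM (its KM). NADPH-driven reaction ran 60 min at RT after 10 min compound preincubation; data scaled to 57 uM ketoconazole as 100% inhibition.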
# [12] = biological target: Cytochrome P450 3A4 (Homo sapiens) (UniProt P08684); assay: qHTS Assay for Activators of Cytochrome P450 3A4 (AID 885; active = well fitted curve in the direction sought with a large enough effect; an effect the other way counts as inactive or inconclusive; also: nearly all actives have a fitted effect of over 65% in size); settings: recombinant CYP3A4, Luciferin-PPXE luminescence, 60 min; series mostly up to 57.1 µM
# In short: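 Activators are scored by enhanced luminescence from CYP3A4 conversion of luciferin-PPXE (25uM, equal to KM) to luciferin, after 60 min at RT with an NADPH-regenerating system.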
# [13] = Confirmation and Secondary Assay for Modulators of Hemoglobin Beta Chain Splicing at IVS2 654 locus (AID 910; active = well fitted curve in the direction sought with a large enough effect; an effect the other way counts as inactive or inconclusive;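 also: HeLa cells stably carrying EGFP split by mutant beta-globin IVS2-654 intron; % of control where 0% means no effect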); settings: HeLa EGFP-654 splicing reporter, GFP fluorescence, 48 h; series mostly up to 38.3 µM
# In short: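 HeLa cells stably expressing EGFP interrupted by β-globin IVS2-654 intron, seeded overnight in Opti-MEM/2% FCS, then treated 2 days at 37 °C. Restored splicing read as total peak GFP intensity per well by laser scanning cytometry (488 nm excitation, 500–520 nm emission); 500 nM antisense PNA as control.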
# [14] = Confirmation and Secondary Assay for Modulators of Hemoglobin Beta Chain Splicing at IVS2 705 locus (AID 930; active = well fitted curve in the direction sought with a large enough effect; an effect the other way counts as inactive or inconclusive;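 also: HeLa cells stably expressing the EGFP-705 splicing reporter; GFP fluorescence per well restored by corrected splicing of the IVS2-705 intron in EGFP; % of control where 0% means no effect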); settings: HeLa EGFP-705 splicing reporter, GFP fluorescence, 48 h; series mostly up to 38.3 µM
# In short: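 Read-out: total peak GFP fluorescence per well (488 nm excitation, 500-520 nm emission) by laser-scanning cytometry. Cells: HeLa EGFP-705 splicing reporter, 2 days compound exposure in Optimem/2% FCS.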
# [15] = biological target: Ubiquitin carboxyl-terminal hydrolase 1 (Homo sapiens) (UniProt O94782); assay: Inhibitors of USP1/UAF1: Pilot qHTS (AID 504865; active = well fitted curve in the direction sought with a large enough effect; an effect the other way counts as inactive or inconclusive;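 also: rhodamine fluorescence freed from ubiquitin-rhodamine substrate followed over time; top concentration of the series differs between compounds; % is scaled to controls: 0 for no effect and ±100 for the full control effect; nearly all actives have a fitted effect of over 35% in size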); settings: purified USP1/UAF1, Ub-rhodamine cleavage fluorescence; series mostly up to 54.9 µM
# In short: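 1nM USP1/UAF1 + cpd, 15 min RT; start w/ Ub-Rho 150nM final; kinetic FL 480/540 nm, 6 reads q60 s. Buffer 50mM HEPES pH 7.8, 0.5mM EDTA, 1mM TCEP, 0.01% Tween-20, 0.1 mg/ml BSA.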
# [16] = biological target: Cytochrome P450 2D6 (Homo sapiens) (UniProt P10635); assay: qHTS Assay for Inhibitors and Substrates of Cytochrome P450 2D6 (AID 891; active = well fitted curve in the direction sought with a large enough effect; an effect the other way counts as inactive or inconclusive; also: nearly all actives have a fitted effect of over 60% in size; also: potency is read from the fitted curve at half-maximal effect); settings: recombinant CYP2D6, luciferin-ME EGE luminescence; series mostly up to 57.1 µM
# In short: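 Luminescent read-out of luciferin formed by 5 nM human CYP2D6 demethylating 30 uM Luciferin-ME EGE (Km level) over 60 min at room temperature after NADPH regeneration addition. Data normalized to full inhibition by 1.43 uM quinidine.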
# [17] = biological target: Cytochrome P450 2C9 (Homo sapiens) (UniProt P11712); assay: qHTS Assay for Inhibitors and Substrates of Cytochrome P450 2C9 (AID 883; active = well fitted curve in the direction sought with a large enough effect; an effect the other way counts as inactive or inconclusive; also: potency is read from the fitted curve at half-maximal effect; nearly all actives have a fitted effect of over 60% in size); settings: recombinant CYP2C9, luciferin-H luminescence, 60 min; series mostly up to 57.1 µM
# In short: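 10nM CYP2C9 + 100uM Luciferin-H (=KM), 25mM KPO4; cpd 10 min 37C; NADPH regen, 60 min 37C; stop/detect with P450 Glo-Buffer 20 min; luminescence. Norm. to 57uM sulphaphenazole as full inhibition.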
# [18] = qHTS Assay for Identification of Small Molecule Agonists for Hypoxia Response Element Signaling Pathway (AID 914; active = well fitted activation curve with a large enough effect in the signal ratio, with a control signal flat, not every such curve was filed as active; the % refers to the signal ratio; also: % of control where 0% means no effect); settings: ME-180 (cervical carcinoma) HRE-bla reporter, beta-lactamase ratio, CoCl2, 17 h; activation: stronger effect = higher value
# In short: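 HRE-bla ME-180 cells, overnight plating in Opti-MEM with 0.5% dialyzed FBS; cpd titration + EC50 CoCl2, 17 h, 37 degrees Celsius; CCF4 2.5 h RT; 460/530 nm ratio; AC50.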
# [19] = measured here: cell count channel max response
# [20] = measured here: lipid channel max response
# Sequence of Glucocorticoid receptor (Homo sapiens) (P04150 whole entry, looked up, the tested form may be a part): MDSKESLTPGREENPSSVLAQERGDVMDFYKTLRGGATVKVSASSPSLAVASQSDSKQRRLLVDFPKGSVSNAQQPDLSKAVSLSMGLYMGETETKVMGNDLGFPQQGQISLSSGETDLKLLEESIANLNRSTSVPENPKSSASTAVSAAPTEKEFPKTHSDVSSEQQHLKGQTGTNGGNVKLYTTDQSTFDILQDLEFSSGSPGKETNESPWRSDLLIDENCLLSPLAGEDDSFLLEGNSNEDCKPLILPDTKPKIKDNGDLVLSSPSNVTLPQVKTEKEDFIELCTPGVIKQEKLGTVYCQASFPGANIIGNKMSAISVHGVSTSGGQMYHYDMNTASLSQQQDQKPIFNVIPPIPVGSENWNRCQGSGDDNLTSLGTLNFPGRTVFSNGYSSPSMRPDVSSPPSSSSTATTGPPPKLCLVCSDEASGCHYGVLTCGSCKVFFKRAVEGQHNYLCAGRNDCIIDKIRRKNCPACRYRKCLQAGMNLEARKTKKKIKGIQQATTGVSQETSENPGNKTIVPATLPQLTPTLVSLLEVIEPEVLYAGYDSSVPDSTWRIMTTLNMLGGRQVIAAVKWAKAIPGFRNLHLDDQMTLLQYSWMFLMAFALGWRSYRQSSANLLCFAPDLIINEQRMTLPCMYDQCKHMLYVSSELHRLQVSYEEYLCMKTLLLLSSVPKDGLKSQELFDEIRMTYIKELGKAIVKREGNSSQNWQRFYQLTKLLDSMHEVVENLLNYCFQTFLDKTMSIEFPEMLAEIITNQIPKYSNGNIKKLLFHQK
# Sequence of Cytochrome P450 3A4 (Homo sapiens) (P08684 whole entry, looked up): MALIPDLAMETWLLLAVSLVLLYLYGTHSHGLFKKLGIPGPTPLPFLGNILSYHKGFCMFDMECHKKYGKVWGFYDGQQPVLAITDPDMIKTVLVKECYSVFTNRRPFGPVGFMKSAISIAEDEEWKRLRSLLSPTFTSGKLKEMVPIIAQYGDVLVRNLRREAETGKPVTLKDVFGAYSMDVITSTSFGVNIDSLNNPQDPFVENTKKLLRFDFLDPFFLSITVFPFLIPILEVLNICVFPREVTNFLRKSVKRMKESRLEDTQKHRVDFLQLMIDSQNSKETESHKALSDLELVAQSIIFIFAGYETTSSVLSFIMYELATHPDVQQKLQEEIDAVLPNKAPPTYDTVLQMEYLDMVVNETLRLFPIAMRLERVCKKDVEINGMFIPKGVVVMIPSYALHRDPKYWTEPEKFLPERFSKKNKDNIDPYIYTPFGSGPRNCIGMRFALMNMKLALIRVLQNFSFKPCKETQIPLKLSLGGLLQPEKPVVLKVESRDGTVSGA
# Sequence of 3',5'-cyclic-AMP phosphodiesterase 4B (Homo sapiens) (Q07343 whole entry, looked up): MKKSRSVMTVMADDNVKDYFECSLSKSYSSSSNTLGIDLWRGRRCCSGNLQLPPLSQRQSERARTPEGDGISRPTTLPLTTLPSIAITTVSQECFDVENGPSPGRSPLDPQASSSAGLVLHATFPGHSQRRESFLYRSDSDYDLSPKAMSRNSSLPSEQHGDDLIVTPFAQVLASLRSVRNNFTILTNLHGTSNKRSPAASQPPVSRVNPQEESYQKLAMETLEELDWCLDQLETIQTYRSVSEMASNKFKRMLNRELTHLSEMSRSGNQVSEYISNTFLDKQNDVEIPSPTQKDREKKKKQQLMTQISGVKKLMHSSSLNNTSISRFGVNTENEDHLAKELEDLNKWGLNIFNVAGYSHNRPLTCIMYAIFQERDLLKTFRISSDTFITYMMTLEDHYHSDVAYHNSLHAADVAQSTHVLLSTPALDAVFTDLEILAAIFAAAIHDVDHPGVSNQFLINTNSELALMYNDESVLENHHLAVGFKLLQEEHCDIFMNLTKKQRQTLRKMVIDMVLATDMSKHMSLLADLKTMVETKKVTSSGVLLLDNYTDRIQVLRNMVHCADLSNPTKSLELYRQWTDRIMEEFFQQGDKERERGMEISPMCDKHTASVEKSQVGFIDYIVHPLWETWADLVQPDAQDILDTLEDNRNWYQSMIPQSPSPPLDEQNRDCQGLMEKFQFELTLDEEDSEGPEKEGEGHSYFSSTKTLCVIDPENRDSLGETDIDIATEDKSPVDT
# Sequence of Ubiquitin carboxyl-terminal hydrolase 1 (Homo sapiens) (O94782 whole entry, looked up): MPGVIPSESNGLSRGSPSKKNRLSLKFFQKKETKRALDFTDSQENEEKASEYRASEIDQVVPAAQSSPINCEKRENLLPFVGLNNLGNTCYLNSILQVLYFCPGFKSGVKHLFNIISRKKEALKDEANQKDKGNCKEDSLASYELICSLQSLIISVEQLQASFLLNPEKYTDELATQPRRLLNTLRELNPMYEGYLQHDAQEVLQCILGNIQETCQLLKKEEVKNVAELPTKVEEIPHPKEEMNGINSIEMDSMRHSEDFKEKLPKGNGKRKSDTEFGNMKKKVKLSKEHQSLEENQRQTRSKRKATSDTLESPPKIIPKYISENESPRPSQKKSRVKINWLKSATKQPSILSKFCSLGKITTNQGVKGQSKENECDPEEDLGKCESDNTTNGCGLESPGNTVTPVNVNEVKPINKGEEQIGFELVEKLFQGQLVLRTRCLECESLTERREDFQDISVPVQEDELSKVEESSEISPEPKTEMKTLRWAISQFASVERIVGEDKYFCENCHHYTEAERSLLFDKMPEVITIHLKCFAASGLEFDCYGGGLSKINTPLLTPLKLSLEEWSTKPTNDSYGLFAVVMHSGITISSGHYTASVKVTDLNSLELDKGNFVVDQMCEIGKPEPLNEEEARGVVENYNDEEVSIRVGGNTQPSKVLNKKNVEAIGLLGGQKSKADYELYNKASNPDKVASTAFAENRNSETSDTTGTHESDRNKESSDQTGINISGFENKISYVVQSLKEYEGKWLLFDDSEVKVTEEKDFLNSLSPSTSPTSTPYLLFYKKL
# Sequence of Cytochrome P450 2D6 (Homo sapiens) (P10635 whole entry, looked up): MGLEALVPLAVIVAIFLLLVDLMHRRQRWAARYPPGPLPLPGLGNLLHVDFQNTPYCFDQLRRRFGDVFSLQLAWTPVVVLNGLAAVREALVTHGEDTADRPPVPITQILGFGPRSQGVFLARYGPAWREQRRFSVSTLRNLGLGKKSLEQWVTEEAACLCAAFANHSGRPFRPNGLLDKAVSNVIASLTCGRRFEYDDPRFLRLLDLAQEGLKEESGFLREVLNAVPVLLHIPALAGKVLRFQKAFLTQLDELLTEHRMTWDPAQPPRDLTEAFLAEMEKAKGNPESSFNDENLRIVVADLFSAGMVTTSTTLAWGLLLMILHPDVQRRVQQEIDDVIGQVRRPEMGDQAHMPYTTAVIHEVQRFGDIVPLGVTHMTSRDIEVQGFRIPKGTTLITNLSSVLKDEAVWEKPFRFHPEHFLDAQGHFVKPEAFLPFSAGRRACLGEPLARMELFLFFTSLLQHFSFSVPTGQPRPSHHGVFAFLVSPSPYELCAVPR
# Sequence of Lysosomal acid glucosylceramidase (Homo sapiens) (P04062 whole entry, looked up): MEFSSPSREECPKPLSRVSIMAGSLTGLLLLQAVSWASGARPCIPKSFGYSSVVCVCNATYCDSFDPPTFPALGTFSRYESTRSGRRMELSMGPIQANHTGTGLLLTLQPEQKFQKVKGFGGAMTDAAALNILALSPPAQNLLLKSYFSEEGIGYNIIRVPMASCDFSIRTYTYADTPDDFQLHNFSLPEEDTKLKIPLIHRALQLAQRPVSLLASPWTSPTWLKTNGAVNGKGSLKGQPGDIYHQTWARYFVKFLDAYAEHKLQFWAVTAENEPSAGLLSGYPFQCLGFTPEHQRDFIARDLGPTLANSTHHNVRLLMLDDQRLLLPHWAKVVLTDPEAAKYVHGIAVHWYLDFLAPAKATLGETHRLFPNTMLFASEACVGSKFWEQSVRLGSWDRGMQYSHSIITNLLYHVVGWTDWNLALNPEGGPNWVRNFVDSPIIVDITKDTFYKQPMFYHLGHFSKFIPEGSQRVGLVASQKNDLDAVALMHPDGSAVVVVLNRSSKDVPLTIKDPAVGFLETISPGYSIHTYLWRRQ
# Sequence of Cytochrome P450 1A2 (Homo sapiens) (P05177 whole entry, looked up): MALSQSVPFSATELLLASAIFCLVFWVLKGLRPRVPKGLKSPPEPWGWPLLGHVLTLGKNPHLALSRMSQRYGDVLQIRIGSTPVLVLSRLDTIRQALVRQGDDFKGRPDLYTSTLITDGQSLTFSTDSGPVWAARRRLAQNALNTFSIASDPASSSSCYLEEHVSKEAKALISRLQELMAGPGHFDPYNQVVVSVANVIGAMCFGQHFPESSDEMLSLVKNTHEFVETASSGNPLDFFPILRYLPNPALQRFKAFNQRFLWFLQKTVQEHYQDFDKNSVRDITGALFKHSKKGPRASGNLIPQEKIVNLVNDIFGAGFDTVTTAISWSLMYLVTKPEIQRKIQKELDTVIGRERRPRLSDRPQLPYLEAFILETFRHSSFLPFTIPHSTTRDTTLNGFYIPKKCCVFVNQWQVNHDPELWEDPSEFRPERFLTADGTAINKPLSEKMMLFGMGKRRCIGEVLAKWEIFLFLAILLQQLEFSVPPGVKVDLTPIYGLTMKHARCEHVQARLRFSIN
# Sequence of Cytochrome P450 2C9 (Homo sapiens) (P11712 whole entry, looked up): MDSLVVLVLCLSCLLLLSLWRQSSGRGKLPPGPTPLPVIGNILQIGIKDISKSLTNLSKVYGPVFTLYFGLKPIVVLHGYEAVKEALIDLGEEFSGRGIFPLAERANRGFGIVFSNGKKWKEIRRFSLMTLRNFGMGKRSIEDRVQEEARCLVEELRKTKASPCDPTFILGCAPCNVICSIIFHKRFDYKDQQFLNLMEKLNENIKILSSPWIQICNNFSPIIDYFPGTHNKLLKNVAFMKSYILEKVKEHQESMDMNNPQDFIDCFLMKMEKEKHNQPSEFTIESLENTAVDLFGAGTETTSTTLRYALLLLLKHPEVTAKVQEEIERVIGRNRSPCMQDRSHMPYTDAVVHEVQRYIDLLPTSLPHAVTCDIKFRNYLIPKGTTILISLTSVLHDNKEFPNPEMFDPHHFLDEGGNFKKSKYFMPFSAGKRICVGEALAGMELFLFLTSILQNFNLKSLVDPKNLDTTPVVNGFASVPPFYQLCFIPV
SMILES,Potency [1],"activity change, negative = inhibition [2]",Potency [3],"activity, negative = inhibition [4]",Potency [5],Potency [6],Potency [7],"activity change, negative = inhibition [8]","max response [8, 19]","max response [8, 20]",outcome [9],Potency [10],Potency [11],Potency [12],Potency [13],outcome [14],Potency [15],Potency [16],Potency [17],activation [18]
N#Cc1ccc(CN2CCC3(CC2)CCN(C(=O)c2cc(C(F)(F)F)cc(C(F)(F)F)c2)CC3)cc1,> 11.4 µM (inactive),7.04% (inactive),inactive,3.33% (inactive),> 46 µM (inactive),inactive,inactive,1.9% (inactive),7.25%,11%,inactive,,,,,,,,,
CC(C)CN1CCC2(CC1)CCN(S(=O)(=O)c1ccccc1)CC2,> 11.4 µM (inactive),-4.17% (inactive),inactive,-1.58% (inactive),> 46 µM (inactive),inactive,inactive,2.93% (inactive),-0.0585%,3.86%,inactive,,,,,,,,,
Cc1cnc(CNc2ncnc3ccc(-c4cccc(C#N)c4)cc23)cn1,> 11.4 µM (inactive),-21.7% (inactive),0.398 µM (active),-7.7% (inactive),> 46 µM (inactive),inactive,inactive,11.4% (inactive),-3.07%,8.37%,inactive,> 46 µM (inactive),3.16 µM (active),inactive,inactive,inactive,inactive,,,
COCC(=O)N1CCC2(CCN(Cc3ccccc3OC)CC2)CC1,> 11.4 µM (inactive),-3.62% (inactive),inactive,-4.34% (inactive),> 46 µM (inactive),inactive,inactive,-2.32% (inactive),-22.5%,-24%,inactive,,,,,,,,,
Cn1cccc1C(=O)N1CCC2(CC1)CN(Cc1ccc(C#N)cc1)C2,> 11.4 µM (inactive),6.46% (inactive),inactive,-7.55% (inactive),> 46 µM (inactive),inactive,inactive,4.17% (inactive),20.5%,25.8%,inactive,,,,,,,,,
CN(C)c1ccc(-c2nc(NCc3cccnc3)c3ccccc3n2)cc1,9.34 µM (active),-8.92% (inactive),1.58 µM (active),19.7% (inactive),> 46 µM (inactive),inactive,inactive,8.26% (inactive),-14.2%,-5.05%,inactive,> 46 µM (inactive),2 µM (active),inactive,inactive,inactive,inactive,7.94 µM (active),,
O=C(c1csnn1)N1CCC2(CC1)CCN(C(c1ccccc1)c1ccccc1)CC2,> 11.4 µM (inactive),-5.85% (inactive),inactive,4.86% (inactive),> 46 µM (inactive),inactive,inactive,-2.09% (inactive),3.93%,2.32%,inactive,,,,,,,,,
COc1ccccc1CN1CCCC2(CCN(C(C)=O)CC2)C1,> 11.4 µM (inactive),0.608% (inactive),25.1 µM (active),9.98% (inactive),> 46 µM (inactive),inactive,inactive,0.567% (inactive),7.93%,13%,inactive,,,,,,,,,
CN1CCCC2(CCN(C(=O)c3cccc(F)c3)CC2)C1,> 11.4 µM (inactive),-7.14% (inactive),31.6 µM (active),6.64% (inactive),> 46 µM (inactive),inactive,inactive,0.413% (inactive),7.52%,10.1%,inactive,,inactive,,,,,inactive,20 µM (active),
CC(=O)N1CCC2(CCN(Cc3ccccc3)CC2)CC1,> 11.4 µM (inactive),-7.18% (inactive),inactive,-5.27% (inactive),> 46 µM (inactive),inactive,inactive,-3.2% (inactive),-4.28%,-4.62%,inactive,,,,,,,,,
O=C(c1cccc(F)c1)N1CCC2(CCCN(Cc3ccccc3)C2)CC1,> 11.4 µM (inactive),1.11% (inactive),inactive,-5.98% (inactive),> 46 µM (inactive),inactive,inactive,-8.15% (inactive),20.2%,12%,inactive,,,,,,,,,
COc1ccccc1-c1nc(NCCNC(C)=O)c2ccccc2n1,> 11.4 µM (inactive),-11.3% (inactive),15.8 µM (active),5.28% (inactive),> 46 µM (inactive),inactive,inactive,5.2% (inactive),8.82%,14.5%,inactive,> 46 µM (inactive),,,inactive,inactive,inactive,6.31 µM (active),,-0.258% (inactive)
O=C(c1cccc(F)c1)N1CCC2(CCN(Cc3ccncc3)CC2)CC1,> 11.4 µM (inactive),-25.9% (inactive),12.6 µM (active),-0.6% (inactive),> 46 µM (inactive),inactive,inactive,2.27% (inactive),4.86%,11.8%,inactive,,,inactive,,,,,2.51 µM (active),
O=C(c1ccncc1)N1CCC2(CC1)CCN(c1ccccn1)CC2,> 11.4 µM (inactive),8.14% (inactive),12.6 µM (active),-1.09% (inactive),> 46 µM (inactive),inactive,inactive,6.99% (inactive),10.7%,20.3%,inactive,,,,,,,,,

# — PubChem BioAssay (NCATS)
